From PubChem BioAssay (NCI)
This is part of a sample that, as a whole, favours compounds with a hit. Of some 83,000 tested, about 20% had one in any assay.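 Treatment: one concentration, 48 hours, 96-well format. Scoring: percent growth, with anything below 10 considered active.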 Values without a mark were called inactive. Active and inactive are the calls of the source.

How the values were obtained:
Experiment in all cases: NCI-60 one-dose screen, 48 h (100 = growth as untreated, 0 = no growth, -100 = all killed)
Details in all cases: 10 µM unless noted
T-47D breast = tested on: T-47D breast
MDA-MB-435 melanoma = tested on: MDA-MB-435 melanoma
SW-620 colon = tested on: SW-620 colon
MCF7 breast = tested on: MCF7 breast
HCT-116 colon = tested on: HCT-116 colon
HCC-2998 colon = tested on: HCC-2998 colon
KM12 colon = tested on: KM12 colon

Compound	growth (T-47D breast)	growth (MDA-MB-435 melanoma)	growth (SW-620 colon)	growth (MCF7 breast)	growth (HCT-116 colon)	growth (HCC-2998 colon)	growth (KM12 colon)
Cc1ccsc1[C@H]1c2[nH]c3ccccc3c2C[C@H]2C(=O)N(CCCCCCC(=O)NO)CC(=O)N12	57.6%	90.6%	82.5%	50.1%	68.1%	88.1%	81.1%
CCCCN1C(=O)/C(=c2\sc3n(c2=O)C2C(NN=3)N(CC)C(=O)N2CC)c2cc(C)ccc21 (centres undefined)	93.8%	84.5%	95.1%	80%	85.3%	109%	94.1%
COc1ccc(N2CCN(C3=C(Cl)C(=O)c4ncccc4C3=O)CC2)cc1	-53.3% (active)	-59.9% (active)	-4.75% (active)	-27.6% (active)	-59.7% (active)	107%	95.7%
Cc1[nH]c(C(=O)Nc2ccccc2OCc2cccc(C(=O)NCCN)c2)cc1Cl	87.1%	20.6%	32.4%	11.3%	38.2%	109%	86.4%
O=c1[nH][nH]c(-c2ccc(F)cc2)c1-c1nc2ccccc2s1	87.7%	104%	105%	81.2%	93.2%	107%	105%
CCOC(=O)c1c(NC(=O)c2ccc(C(F)(F)F)cc2)sc2c3c(ccc12)OCN(C)C3	4.14% (active)	-16.8% (active)	-52.4% (active)	-61.7% (active)	-75.8% (active)	-13.8% (active)	12.1%
CCN(CC)S(=O)(=O)c1ccc(-c2nc(C(Cl)Cl)nc3cc(C)nn23)cc1	60.9%	14.8%	6.12% (active)	23.5%	10%	23.8%	8.52% (active)
CC1=Cc2ccccc2OC12C=Cc1ccccc1O2 (centres undefined)	81.8%	105%	101%	82.6%	99.3%	99.9%	97.6%
Cc1ccc(-c2cc3nc(C(Cl)Cl)nc(-c4ccc(S(=O)(=O)N(C)C)cc4)n3n2)cc1	93.8%	88.6%	83.1%	74.2%	62.9%	91.7%	86.5%
Fc1ccc2nc(-c3cnn4cccnc34)sc2c1	44.2%	108%	93.7%	26.7%	88.8%	83%	79.8%
C#Cc1cc(C(=O)Nc2ccc(CNCCN3CCOCC3)c(C(F)(F)F)c2)ccc1C	82.1%	94.9%	97.5%	83.5%	90.2%	102%	96.2%
Cn1cc(-c2cc3ncnc(Nc4ccc(NC(=O)Nc5cc(C(C)(C)C)on5)cc4)c3s2)cn1	1.81% (active)	17.5%	24.4%	18.5%	12.7%	74.1%	15.7%
